This passage reports outcome and AC50 results from PubChem BioAssay (EPA / NIEHS).

Calls of active or inactive are those of the source. Rule for the calls: active = hit-call score of the fitted dose curve at least 0.9, where 1 is the maximum; inactive = score below 0.9. Peptide text beside a SMILES is read from it.

System in one test: not listed separately
The test can be described thus: CCTE_Mundy_HCI_Cortical_NOG_BPCount: CCTE's Neurite Outgrowth Assay in rat cortical cells for Branch Point Count, Mundy Lab (AID 2284237).
Details: not given
The gist of the method:
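Measured 50.33 h after dosing, this morphology endpoint uses rat primary cortical cultures labelled for betaIII-tubulin. Branch points are quantified by high-content imaging, with DMSO as negative control and baseline.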
With `COC(=O)[C@H](Cc1ccccc1)NC(=O)[C@@H](N)CC(=O)O` (H-Asp-Phe-OMe), the outcome was inactive.
In the case of `Cc1noc(NS(=O)(=O)c2ccc(N)cc2)c1C`, the result was inactive.
Same read-out and setting: the value for `Cc1c(C(=O)c2c[nH]n(C)c2=O)ccc(S(C)(=O)=O)c1C1=NOCC1` was “inactive”.
Turning to `CCCCNS(=O)(=O)c1ccccc1`, the call was inactive.

Read-out in a further test: Collagen I, COL1A1 (gene 1277)
In words: BSK_MyoF_CollagenI: BioMAP Diversity Plus: MyoF Assay for Collagen I Biomarker Activity (AID 2284238). As to conditions: primary human lung fibroblasts. The gist of the method: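 Collagen I levels measured by ELISA on human lung fibroblast cultures 24 h post-dosing, with curve fitting in the positive direction relative to DMSO; SRB staining of parallel wells marked cytotoxicity.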
In the case of `COc1ccc(C(=O)/C(Br)=C\C(=O)O)cc1`, the result was inactive.
On the same count and under the same terms, the value for `CC=C(C)C(C)=O` was “inactive”; that for `CCOC(=O)/C=C\C(=O)OCC` was “inactive”; that for `CCCCCCC=O` was “inactive”.
Still for that read-out and setting: the value for `CCCCCCOC(=O)CCCCC(=O)OCCCCCC` was “inactive”.
The AC50 is the midpoint of the concentration-response curve, whichever way the signal moves. On to `CC/C=C\C/C=C\C/C=C\CCCCCCCC(=O)OC`, for which the AC50 was 9.7 µM (active).
Consider `CC(C)CCCCCOC(=O)CS`, for which the outcome was inactive.
As for `COC(OC)(C(=O)c1ccccc1)c1ccccc1`, the result was inactive.
As to `O=C1CCCCCCCCCCCN1`, the outcome was inactive.
Take `CCCCCC1=CCCC1=O`: the outcome was inactive.
Take `CC=C(C)C=CC=C(C)C`: the result was inactive.
Turning to `CCC1(C)C(=O)N(Cl)C(=O)N1Cl` (stereo unspecified), the outcome was inactive.
In the case of `CCCCCCCCC(CO)CCCCCC` (stereo unspecified), the outcome was inactive.
For `O=C(O)C(F)(F)C(F)(F)C(F)(F)C(F)(F)C(=O)O`, the result was inactive.
In the case of `CC1=CC=C(C(C)C)CC1`, the outcome was inactive.
`CC(C)c1cccc(C(C)C)c1N`: the outcome was inactive.
Consider `C=CC(=O)OCCCCCCCC(C)C`, for which the outcome was inactive.
Regarding `CCCCCCCCCCCC(C)=O`, the outcome was inactive.
Still for that read-out and setting: the value for `CC(c1cc(C(C)(C)C)cc(C(C)(C)C)c1O)c1cc(C(C)(C)C)cc(C(C)(C)C)c1O` was “inactive”; that for `CCCCC1C(=O)N(c2ccccc2)N(c2ccccc2)C1=O` was “inactive”.
In the case of `CC1(C)CC(O)CC(C)(C)N1[O]`, the outcome was inactive.
Turning to `CCNc1nc(NC(C)(C)C)nc(OC)n1`, the result was inactive.
